This is an account of results in PubChem BioAssay (EPA / NIEHS).

For orientation: AC50 means the concentration at which the activity in the assay is half-maximal.

The source made the active and inactive calls. Rule for the calls: active = hit-call score of the fitted dose curve at least 0.9, where 1 is the maximum; inactive = score below 0.9.

This experiment is described as follows: APR_HepG2_P-H2AX_24hr: Apredica 24-hour HepG2 Assay for H2AX Phosphorylation (AID 2282920). Particulars: high-content imaging, actives raise or lower the signal. How it is done: APR_HepG2_24hr is a cell-based, multiplexed-readout assay that uses HepG2, a human liver cell line, with measurements taken at 24 hours after chemical dosing in a 384-well plate.APR_HepG2_P-H2AX_24hr is one of 10 assay component(s) measured or calculated from the APR_HepG2_24hr assay. It is designed to make measurements of dna content, a form of viability reporter, as detected with fluorescence intensity signals by HCS Fluorescent Imaging technology.Data from the assay component APR_HepG2_P-H2AX_24hr was analyzed into 1 assay endpoint. This assay endpoint, APR_HepG2_P-H2AX_24hr, was analyzed with bidirectional fitting relative to DMSO as the negative control and baseline of activity. Using a type of viability reporter, measures of protein for gain or loss-of-signal activity can be used to understand the signaling at the pathway-level as they relate to the gene . Furthermore, this assay endpoint can be referred to as a primary readout, because this assay has produced multiple assay endpoints where this one serves a signaling function. To generalize the intended target to other relatable targets, this assay endpoint is annotated to the dna binding intended target family, where the subfamily is cellular response to DNA damage stimulus.
Cells were treated with dimethyl sulfoxide (DMSO) as a solvent control at a final concentration of 0.5% v/v or with compounds in DMSO with a resulting final DMSO concentration of 0.5% v/v. Compound treatment was done at concentrations of 0.39, 0.78, 1.56, 3.12, 6.24, 12.5, 25, 50, 100, and 200 uM in duplicate on each plate. Cells were treated with compounds for 1, 24, or 72 hr. Carbonyl […] m-chloro-phenylhydrazone (CCCP) and taxol were used as positive controls for mitochondrial function and cytoskeletal stability, respectively; DMSO served as the negative control for this experiment. Cells were fixed by the direct addition of 50 uL formaldehyde in Hank's Balanced Salt Solution (HBSS) to a final concentration of 3.7%. After incubation in the fixation medium for 30 min at room temperature (293-298 K), cells were rinsed twice with HBSS and treated with cell permeabilization buffer (16 uL of 0.5% Triton X-100) for 10 min at room temperature (293-298 K) before labeling. For mitochondrial membrane potential and mitochondrial measurements, pre-fixed cells were incubated with 50 uL of MitoTracker Red CMXRos (Invitrogen) at a concentration of 250 nM for 30 min before fixation. In the remaining cases, post-fixed cells were labeled by incubation with a multiplexed mixture of primary antibodies in HBSS for 60 min at room temperature (293-298 K) to detect immunoreactivity of c-Jun (1:500), phospho-histone H3 (1:100), phospho-histone H2A.x (1:200), p53 (1:400), alpha-tubulin (1:200) and Hoechst 33342 (2 ug/mL). Cells were labeled for multiplexed imaging on two separate plates: a) Hoechst 33342, MitoTracker Red, phospho-histone H3, and alpha-tubulin, and b) Hoechst 33342, phospho-histone H2A.x, and c-Jun. A final rinse with HBSS (50 uL) was performed before analysis. The primary and secondary antibodies for the proteins were phospho-histone H3 (rabbit anti-phospho-histone H3 and FITC-donkey anti-rabbit IgG), phospho-histone H2A.x (mouse anti-phospho-histone H2A.x and FITC-donkey anti-mouse IgG), c-Jun (rabbit anti-phospho-c-Jun and Cy3-donkey anti-rabbit IgG), p53 (sheep anti-p53 and Cy5-donkey anti-sheep IgG), alpha-tubulin (mouse anti-alpha-tubulin and Cy5-donkey anti-mouse IgG). These antibodies are available as the CellCiphr HepG2 assay kit (Millipore).Digital images of each well were captured using a Cellomics ArrayScan VTI (Thermo Scientific Cellomics) (0.8 NA objective, 0.63x optical coupler, and XF-93 filter set) at 20x magnification. The images were acquired using the autofocus feature of the ArrayScan instrument, which entails the following steps. First, the camera focuses on channel 1 (Hoechst 33342), where nuclei are identified. Second, a Z offset of 1 um is used for capturing mitochondria (MitoTracker Red). […]
On to `CCCCc1oc2ccccc2c1C(=O)c1cc(I)c(OCCN(CC)CC)c(I)c1`, for which the AC50 was 51.7 µM (active).

For the molecule `CS(=O)(=O)c1ccc([C@@H](CC2CCCC2)C(=O)Nc2cnccn2)cc1Cl`, the molecule was called inactive.

As for `CCCCC=O`, the result was inactive.

For `Cc1[nH]nc2c1N=C(c1ccccc1Cl)c1cc([N+](=O)[O-])ccc1N2`, the concentration at half-maximal activity (AC50) is 24.9 µM (active).

As for `CCCCC(CC)C(=O)O` (stereo not given), the molecule was called inactive.

`O=C1NS(=O)(=O)c2ccccc21`: the outcome was inactive.

`O=C(c1ccccc1)c1ccccc1`: the result was inactive.

Take `CCCCCCCCCCCCCCC`: the molecule was classed as inactive.

For `O=C(CCCN1CCC(O)(c2ccc(Cl)cc2)CC1)c1ccc(F)cc1`, the AC50 is 100 µM (active).

With `CC(=O)Nc1ccc(O)cc1`, the molecule was called inactive.

Turning to `CCCCCCCCCCCCOS(=O)(=O)O`, the molecule was called inactive.

For `CN(Cc1cnc2nc(N)nc(N)c2n1)c1ccc(C(=O)N[C@@H](CCC(=O)O)C(=O)O)cc1`, the molecule was called inactive.

Consider `CN(C)CCOC(c1ccccc1)c1ccccc1`, for which the result was inactive.

For `N=C(N)c1ccc(OCCCCCOc2ccc(C(=N)N)cc2)cc1`, the AC50 was 39.7 µM (active).

For `OCC(CO)(CBr)CBr`, the molecule was classed as inactive.
